13 compounds from PubChem BioAssay can be followed below.

Experiment [1] can be described thus: inhibitors of TNFa-induced NFkB p65 translocation, primary screen, imaging, HUVEC, MLSMR starter and 10KST1 sets (AID 438;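 active = inhibition above 20% together with a positive visual image hit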;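 also: compound added about 3h40 before a 20 min TNFalpha stimulation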;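 as to inhibition: signal is the nuclear over cytoplasmic p65 intensity ratio per well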). To be noted: HUVEC TNFa-induced p65 nuclear translocation; cell count: measured here: nuclei count (cytotoxicity indicator), at 2.08 µM; inhibition: at 2 µM, stronger effect = higher value, 0% TNFa-plus-vehicle, 100% no-TNFa wells.
Experiment [2] is described as follows: inhibitors of mutant huntingtin aggregation, primary screen, imaging, exon1htt(103Q)mCFP cells, high-content imaging (AID 483;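 active = visual image review flags a hit and inhibition of aggregation exceeds 20%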;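 also: compound exposure lasted 3 days before fixation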;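 as to nuclei count: percent of the per-plate median nuclei count of sample wells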). The note with it: exon1htt(103Q)mCFP cell line, aggregate imaging, at 2 µM; inhibition of aggregation: stronger effect = higher value; nuclei count: measured here: cell count, toxicity.
A short description of experiment [3]: inhibitors of E-selectin induction by TNFa, primary screen, imaging, HUVEC, immunofluorescence, MLSMR starter and 10KST1 sets (AID 487;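 active = visually confirmed hit in the image check and inhibition above 20%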;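 as to inhibition: signal is fraction of cell area covered by stained E-selectin grains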;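 as to nuclei count: 100% = median nuclei count of all wells on the same plate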). The note with it: HUVEC TNFalpha-induced E-selectin immunofluorescence imaging, at 2 µM; inhibition: stronger effect = higher value; nuclei count: measured here: cell number, toxicity.
The target in experiment [4] is Voltage-gated potassium channel subunit beta-2 (Rattus norvegicus) (UniProt P62483). As to the kind of experiment: KvBeta enzyme negative modulators, primary screen, biochemical, NADPH fluorescence (AID 622;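 active = fluorescence slope higher than the sample average by over 3 SD, cut at about -0.22 in these data, passing the limit was not always enough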;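 also: slope of raw intensity against log time taken from 70 to 1610 s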). The note with it: recombinant KvBeta, 4-cyanobenzaldehyde reduction, at 10 µM, stronger effect = higher value.
Voltage-gated potassium channel subunit beta-2 (Rattus norvegicus), sequence (P62483 whole entry, looked up): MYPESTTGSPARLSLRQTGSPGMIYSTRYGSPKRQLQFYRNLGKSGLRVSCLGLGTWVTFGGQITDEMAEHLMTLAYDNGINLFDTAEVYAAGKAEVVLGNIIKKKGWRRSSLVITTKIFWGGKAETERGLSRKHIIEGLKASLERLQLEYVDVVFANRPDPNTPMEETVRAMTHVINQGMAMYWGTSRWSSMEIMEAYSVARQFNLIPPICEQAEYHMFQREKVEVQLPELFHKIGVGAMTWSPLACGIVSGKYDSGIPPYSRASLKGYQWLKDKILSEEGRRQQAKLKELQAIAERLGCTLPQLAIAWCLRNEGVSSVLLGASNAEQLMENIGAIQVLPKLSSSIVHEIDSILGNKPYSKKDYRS
For experiment [5] the target is unchanged. Put plainly: KvBeta positive modulators, primary screen, biochemical, NADPH fluorescence (AID 623;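 active = NADPH fluorescence slope more negative than the mean of all samples by about 3 SD, 99.7% confidence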;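 also: fluorescence intensity change per second fitted from 20 to 320 s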). To be noted: Recombinant KvBeta, NADPH fluorescence decrease slope, 10 min; at 10 µM; stronger effect = lower value.
For experiment [6], the target named is Alpha-2C adrenergic receptor (Homo sapiens) (UniProt P18825). Put plainly: modulators of alpha2C/GIRK thallium flux, primary screen, cell-based, HEK293 alpha2C/GIRK1/2 (AID 624).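 Also: slope of fluorescence ratio to pre-addition baseline per second over 15 to 24 s.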 To be noted: thallium flux BTC fluorescence, at 10 µM, actives lie on both sides.
Alpha-2C adrenergic receptor (Homo sapiens), sequence (P18825 whole entry, looked up): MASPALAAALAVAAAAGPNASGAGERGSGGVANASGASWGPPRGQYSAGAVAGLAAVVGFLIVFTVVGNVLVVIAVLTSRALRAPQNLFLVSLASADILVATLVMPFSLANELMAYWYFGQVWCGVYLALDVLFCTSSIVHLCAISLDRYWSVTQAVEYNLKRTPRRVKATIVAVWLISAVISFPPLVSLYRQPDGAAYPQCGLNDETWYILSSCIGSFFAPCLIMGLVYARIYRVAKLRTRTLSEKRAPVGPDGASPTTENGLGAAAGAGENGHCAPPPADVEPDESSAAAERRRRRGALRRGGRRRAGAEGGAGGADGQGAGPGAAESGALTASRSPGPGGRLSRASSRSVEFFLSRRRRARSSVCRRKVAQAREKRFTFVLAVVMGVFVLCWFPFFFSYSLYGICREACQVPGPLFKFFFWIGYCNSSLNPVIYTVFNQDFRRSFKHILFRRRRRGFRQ
Experiment [7] can be described thus: inhibitors of Sendai virus-induced IRF3 signaling, primary screen, TLR/RLR signaling modifier project, cell-based, Sendai virus stimulus, luciferase, 10K MLSCN set (AID 602276;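 active = inhibition at or above 50% at 10 µM; inactive = inhibition below 50%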;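 also: firefly luciferase from ISG56 promoter only with Renilla not read in this screen; 0% = Sendai virus plus DMSO and 100% = medium plus DMSO without virus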). The note with it: HEK293 RL24 IRF3 luciferase reporter, at 10 µM, stronger effect = higher value.
Experiment [8] in a line: inhibitors of poly I:C-induced TLR3 signaling, primary screen, cell-based, poly I:C stimulus, luciferase, 10K MLSCN set (AID 602277;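 active = inhibition of the reporter signal at or above 50%; inactive = inhibition below 50%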). To be noted: HEK293-TLR3 RL24 IRF3 luciferase reporter, at 10 µM, stronger effect = higher value. On the technique in general: A reporter such as luciferase makes a cellular process visible.

Activity calls are given as the source filed them.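 The calls were made as follows, unless noted: active = fluorescence slope after compound addition differing from the mean of all screened samples at 99.7% confidence, in either direction; inactive = the rest.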

For orientation: inhibition means the relative decrease from the control value, in per cent. `Cc1ccc(N(C)C(=O)N2CCN(c3ccccn3)CC2)cc1`: in experiment [1], the cell count is 525. Moreover, the inhibition is -0.8% (inactive) in experiment [1], -41% (inactive) in experiment [3], 5.03% (inactive) in experiment [7] and 27.2% (inactive) in experiment [8]. Also, the inhibition of aggregation in experiment [2] is 30.2% (inactive). Besides, the nuclei count in experiment [2] was 59.5%; in experiment [3] it was 97.6%. In experiment [4], the fluorescence slope was -0.59 (inactive). In experiment [5], the NADPH fluorescence slope was -2.8e-05 (inactive). Moreover, in experiment [6], the slope is 0.00868 (inactive).

For `CC(CC(=O)NC1CCSC1=O)c1ccccc1` (stereo not drawn), the cell count in experiment [1] was 396. The inhibition in experiment [1] was -4.2% (inactive); in experiment [3] it was -43.3% (inactive); in experiment [7] it was -7.84% (inactive); in experiment [8], 17% (inactive). Further, the inhibition of aggregation in experiment [2] was 8.2% (inactive). Further, the nuclei count in experiment [2] was 102%; in experiment [3], 124%. In experiment [4], the fluorescence slope was -0.452 (inactive). Also, the NADPH fluorescence slope in experiment [5] is 3.8e-05 (inactive). Moreover, the slope in experiment [6] was 0.00567 (inactive).

With `CCOC(=O)C1CCCN(c2c(N3CCN(c4ccccn4)CC3)c(=O)c2=O)C1` (stereo not drawn), the cell count in experiment [1] was determined as 631. Moreover, the inhibition in experiment [1] is 6.9% (inactive); in experiment [3], -5.4% (inactive); in experiment [7] it was 3.88% (inactive); in experiment [8], 27.8% (inactive). Further, the inhibition of aggregation in experiment [2] was 11.3% (inactive). Besides, the results for the nuclei count in experiment [2] and in experiment [3] were 98.8% and 132%, respectively. Further, in experiment [4], the fluorescence slope was -0.503 (inactive). Moreover, the NADPH fluorescence slope in experiment [5] was -3.5e-05 (inactive). In addition, in experiment [6], the slope is 0.00587 (inactive).

For the compound `COc1ccc2[nH]c(=O)c(CN(C(=O)c3cccnc3)c3ccccc3OC)cc2c1`, in experiment [1], the cell count is 466. Besides, the inhibition in experiment [1] was -3.3% (inactive); in experiment [3], -19.8% (inactive); in experiment [7], 12.5% (inactive); in experiment [8] it was 22.6% (inactive). Further, in experiment [2], the inhibition of aggregation was -3% (inactive). Also, the figures for the nuclei count in experiment [2] and in experiment [3] were 114% and 113%, respectively. In experiment [4], the fluorescence slope is -0.449 (inactive). Moreover, the NADPH fluorescence slope in experiment [5] is 1.5e-05 (inactive). Moreover, the slope in experiment [6] is 0.00765 (inactive).

As to `COc1ccc(-c2ccc(-c3noc(-c4cccs4)n3)c(OC)n2)cc1`, in experiment [1], the cell count turned out to be 391. Also, the inhibition in experiment [1] is 6.8% (inactive); in experiment [3] it was -18.2% (inactive); in experiment [7], -28.9% (inactive); in experiment [8] it was -86.9% (inactive). The inhibition of aggregation in experiment [2] was 20.7% (inactive). The nuclei count was found to be 95.6% in experiment [2] and 102% in experiment [3]. Besides, the fluorescence slope in experiment [4] is -0.0459 (active). The NADPH fluorescence slope in experiment [5] was -6.5e-07 (inactive). Besides, the slope in experiment [6] is 0.00541 (inactive).

On to `CCOC(=O)c1c(NC(=O)Cn2c(=O)oc3ccccc32)oc(C)c1C(C)=O`, for which the cell count in experiment [1] was determined as 365. The inhibition in experiment [1] is -5.4% (inactive); in experiment [3] it was 1.9% (inactive); in experiment [7], 5.7% (inactive); in experiment [8], 11.9% (inactive). The inhibition of aggregation in experiment [2] is -18.8% (inactive). The nuclei count in experiment [2] turned out to be 74.1%; in experiment [3], 119%. Besides, the fluorescence slope in experiment [4] was -0.484 (inactive). Further, the NADPH fluorescence slope in experiment [5] is 1.5e-05 (inactive). For the same compound, the slope in experiment [6] was 0.00454 (inactive).

Consider `CCOC(=O)c1cnc(C(C)(C)C)[nH]c1=O`, for which, in experiment [1], the cell count was determined as 328. Also, the inhibition in experiment [1] is -6.5% (inactive); in experiment [3], -109% (inactive); in experiment [7] it was 10.2% (inactive); in experiment [8] it was 17.4% (inactive). In experiment [2], the inhibition of aggregation is -6.3% (inactive). The values for the nuclei count in experiment [2] and in experiment [3] were 109% and 142%, respectively. Further, the fluorescence slope in experiment [4] is -0.318 (inactive). For the same compound, in experiment [5], the NADPH fluorescence slope is -4.2e-05 (inactive). In addition, the slope in experiment [6] is 0.00422 (inactive).

As for `Nc1nc(NCc2ccco2)nn1-c1ccccc1`, the cell count in experiment [1] was determined as 335. The inhibition is -14.2% (inactive) in experiment [1], 5.3% (inactive) in experiment [3], 7.08% (inactive) in experiment [7] and -10.7% (inactive) in experiment [8]. In addition, the inhibition of aggregation in experiment [2] was -22.2% (inactive). The nuclei count in experiment [2] was 112%; in experiment [3], 93.7%. Besides, the fluorescence slope in experiment [4] is -0.402 (inactive). The NADPH fluorescence slope in experiment [5] is -8.1e-05 (inactive). Also, in experiment [6], the slope was 0.00567 (inactive).

Turning to `Nn1c(SCC(=O)Nc2ccc(F)cc2)nnc1-c1cccnc1`, the cell count in experiment [1] was 74. Besides, the inhibition was 55.5% (active) in experiment [1], -112% (inactive) in experiment [3], 12.6% (inactive) in experiment [7] and 25.6% (inactive) in experiment [8]. Further, in experiment [2], the inhibition of aggregation was -0.3% (inactive). Further, the nuclei count was 111% in experiment [2] and 108% in experiment [3]. Further, in experiment [4], the fluorescence slope is -0.397 (inactive). In addition, in experiment [5], the NADPH fluorescence slope was -0.000146 (inactive). For the same compound, the slope in experiment [6] was 0.00484 (inactive).

Regarding `Cc1cc(C(=O)N2CCN(C/C=C/c3ccccc3)CC2)no1`, in experiment [1], the cell count stood at 242. The inhibition in experiment [1] was 8.7% (inactive); in experiment [3], 11.3% (inactive); in experiment [7], 13% (inactive); in experiment [8], 25.3% (inactive). Also, in experiment [2], the inhibition of aggregation is -4.4% (inactive). Besides, the nuclei count in experiment [2] turned out to be 101%; in experiment [3], 98.6%. For the same compound, the fluorescence slope in experiment [4] is -0.465 (inactive). Moreover, the NADPH fluorescence slope in experiment [5] was 1.9e-06 (inactive). Also, the slope in experiment [6] is 0.0056 (inactive).

In the case of `COc1ccc(C(=O)N2CCN(C(=O)c3ccco3)CC2)cc1OC`, the cell count in experiment [1] came to 546. Moreover, the inhibition was -3.9% (inactive) in experiment [1], -184% (inactive) in experiment [3], 13.2% (inactive) in experiment [7] and 13.7% (inactive) in experiment [8]. The inhibition of aggregation in experiment [2] is -2.2% (inactive). Further, the nuclei count in experiment [2] was 108%; in experiment [3], 199%. The fluorescence slope in experiment [4] was -0.401 (inactive). In addition, in experiment [5], the NADPH fluorescence slope was -3.4e-05 (inactive). Further, the slope in experiment [6] was 0.00558 (inactive).

As for `CC(=O)Nc1ccc(N=Cc2ccc[nH]2)cc1`, the cell count in experiment [1] was 362. Moreover, the inhibition in experiment [1] was 3.4% (inactive); in experiment [3], 9.1% (inactive); in experiment [7], 9.12% (inactive); in experiment [8], -21% (inactive). Further, the inhibition of aggregation in experiment [2] is -8.9% (inactive). In addition, the figures for the nuclei count in experiment [2] and in experiment [3] were 108% and 99.4%, respectively. Also, the fluorescence slope in experiment [4] is -0.264 (inactive). Besides, the NADPH fluorescence slope in experiment [5] was -1.6e-05 (inactive). The slope in experiment [6] is 0.00576 (inactive).

Turning to `O=C(Nc1ccc(Cl)c(C(F)(F)F)c1)N1CCCC(O)C1` (stereo not drawn), the cell count in experiment [1] turned out to be 356. Also, the inhibition in experiment [1] was 4.5% (inactive); in experiment [3] it was -50.8% (inactive); in experiment [7] it was 1.7% (inactive); in experiment [8], -22.3% (inactive). In addition, the inhibition of aggregation in experiment [2] is -4.8% (inactive). Also, the nuclei count in experiment [2] amounted to 106%; in experiment [3], 107%. Also, the fluorescence slope in experiment [4] was -0.453 (inactive). Also, in experiment [5], the NADPH fluorescence slope was 2.2e-05 (inactive). In addition, the slope in experiment [6] is 0.00599 (inactive).
